From publication PMC5540273 (PLoS ONE, 2017)

Assays:
Conditions in all cases: concentration: 1 μM, replicates: in singlicate; n = 1
[1] = tested on: NEK7
[2] = tested on: NEK9
[3] = tested on: T1, NIK
T1 construct: gene MAP3K14

[4] = tested on: T2, NIM1
T2 construct: gene MGC42105

[5] = tested on: NLK
[6] = tested on: T3, OSR1
T3 construct: gene OXSR1

[7] = tested on: PAK1
[8] = tested on: PAK2
[9] = tested on: PAK3
[10] = tested on: PAK4
[11] = tested on: PAK6
[12] = tested on: PAK7
[13] = tested on: T4, PCTK1
T4 construct: gene CDK16

[14] = tested on: T5, PCTK2
T5 construct: gene CDK17

[15] = tested on: T6, PCTK3
T6 construct: gene CDK18

[16] = tested on: PDGFRA
[17] = tested on: PDGFRB
[18] = tested on: PDPK1
[19] = tested on: PFTAIRE2
[20] = tested on: T7, PFTK1
T7 construct: gene CDK14
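Further: KINOMEscan kinase panel screen.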

| Compound | %Inh [1] | %Inh [2] | %Inh [3] | %Inh [4] | %Inh [5] | %Inh [6] | %Inh [7] | %Inh [8] | %Inh [9] | %Inh [10] | %Inh [11] | %Inh [12] | %Inh [13] | %Inh [14] | %Inh [15] | %Inh [16] | %Inh [17] | %Inh [18] | %Inh [19] | %Inh [20] |
| --- | --- | --- | --- | --- | --- | --- | --- | --- | --- | --- | --- | --- | --- | --- | --- | --- | --- | --- | --- | --- |
| COc1cc2ncnc(Nc3ccc4nc(-c5ccccc5)[nH]c4c3)c2cc1OC.Cl [GW282450] | 0% | 22% | 23% | 18% | 38% | 11% | 9% | 9% | 0% | 0% | 11% | 12% | 0% | 0% | 1% | 0% | 28% | 0% | 8% | 19% |
| Nc1nc(-c2nccs2)c(-c2ccnc3ccccc23)s1 [GW693542] | 0% | 12% | 0% | 5% | 38% | 6% | 0% | 1% | 9% | 0% | 9% | 0% | 8% | 0% | 5% | 0% | 1% | 0% | 13% | 17% |
| Cn1ccc2ncnc(Oc3ccc(NC(=O)Nc4ccccc4)cc3)c21 | 0% | 0% | 6% | 0% | 11% | 0% | 10% | 17% | 40% | 10% | 0% | 0% | 1% | 4% | 1% | 97.6% | 100% | 0% | 0% | 0% |
| O=S(=O)(c1ccc(-c2ccnc3[nH]ccc23)cc1)N1CCCC1 [GSK846226] | 20% | 28% | 12% | 0% | 14% | 4% | 0% | 0% | 12% | 0% | 20% | 15% | 7% | 0% | 0% | 0% | 24% | 0% | 24% | 27% |
| O=c1cc(N2CCOCC2)nc2n(Cc3cccc(Cl)c3Cl)ccn12 [GSK2286295] | 0% | 27% | 32% | 0% | 28% | 14% | 22% | 11% | 0% | 0% | 0% | 22% | 6% | 15% | 13% | 0% | 37% | 0% | 23% | 2% |
| CC1=C(C(=O)Nc2cc3cn[nH]c3cc2F)C(c2ccc(C(F)(F)F)cc2)CC(=O)N1 (centres unmarked) [GSK429286] | 0% | 0% | 27% | 12% | 13% | 18% | 0% | 4% | 45% | 0% | 0% | 0% | 3% | 0% | 5% | 0% | 18% | 0% | 0% | 12% |
| O=C(Nc1n[nH]c2nc(-c3nccs3)c(Br)cc12)C1CC1 [SB-742251] | 0% | 0% | 44% | 0% | 0% | 7% | 2% | 16% | 20% | 0% | 0% | 0% | 45% | 18% | 26% | 0% | 14% | 0% | 4% | 14% |
| Cc1ccc(NC(=O)Nc2cccc(Cl)c2)cc1-c1ccc(C(=O)Nc2ccncc2)cc1 [GSK1398468] | 0% | 0% | 2% | 11% | 38% | 12% | 19% | 0% | 0% | 0% | 0% | 1% | 0% | 0% | 0% | 43% | 99.9% | 0% | 16% | 20% |
| COc1ccccc1CNC(=O)c1cc(C(=O)c2ccccc2C)c[nH]1 [GSK364507] | 6% | 15% | 12% | 16% | 40% | 8% | 6% | 1% | 0% | 0% | 0% | 0% | 4% | 0% | 27% | 0% | 52% | 0% | 0% | 22% |
| COc1ccc2nc(-c3cccc(C)n3)nc(Nc3ccncc3)c2c1 [GSK204919] | 0% | 0% | 0% | 0% | 52% | 10% | 8% | 14% | 7% | 0% | 0% | 1% | 5% | 0% | 36% | 0% | 25% | 12% | 0% | 14% |
| Cn1cncc1-c1ccc2ncnc(Nc3ccc(OCc4ccccc4)cc3)c2c1 [GW320571] | 0% | 12% | 0% | 19% | 11% | 19% | 0% | 0% | 2% | 0% | 0% | 0% | 0% | 0% | 7% | 0% | 9% | 9% | 20% | 0% |
| Cl.Oc1ccc(-c2nc(-c3ccccc3)[nH]c2-c2ccncc2)cc1 [SB-428218] | 0% | 0% | 74% | 38% | 45% | 0% | 55% | 55% | 20% | 0% | 0% | 0% | 4% | 0% | 20% | 0% | 13% | 0% | 0% | 21% |
| CC(=O)Nc1nc2cnc(Nc3cc(NC(=O)c4cccc(CCC#N)c4)ccc3C)nc2s1 | 6% | 0% | 0% | 0% | 0% | 0% | 0% | 0% | 7% | 5% | 19% | 0% | 9% | 6% | 8% | 94.3% | 100% | 4% | 0% | 12% |
| Cn1ccc2ncnc(Oc3cccc(C(=O)Nc4ccccc4)c3)c21 | 0% | 0% | 0% | 0% | 4% | 0% | 0% | 0% | 9% | 21% | 0% | 0% | 0% | 2% | 0% | 12% | 39% | 0% | 0% | 7% |
| CS(=O)(=O)c1ccc(-c2nc3n(c2-c2ccncc2)CCC3)cc1 [SKF-105942] | 0% | 0% | 3% | 17% | 0% | 0% | 19% | 26% | 0% | 0% | 99.2% | 0% | 11% | 0% | 0% | 0% | 4% | 0% | 12% | 37% |
| C[C@@H]1CCCCN1c1cc(-c2ccc3c(N)n[nH]c3c2)nc(N)n1 [GSK2258759] | 0% | 0% | 7% | 0% | 23% | 0% | 6% | 0% | 0% | 0% | 0% | 0% | 5% | 0% | 0% | 0% | 6% |  | 3% | 17% |
| Fc1cc(Cl)ccc1Nc1ccnc2cc(-c3ccc(CN4CCCCC4)o3)ccc12 [GW560116] | 0% | 0% | 10% | 0% | 16% | 0% | 2% | 5% | 0% | 0% | 0% | 16% | 0% | 0% | 27% | 65% | 94.8% | 100% | 0% | 18% |
| CN(C)CCN(C)C(=O)c1cc(-c2ccncc2)c(-c2ccc(Cl)c(O)c2)o1.Cl.Cl [SB-710397] | 0% | 0% | 16% | 35% | 76% | 4% | 6% | 0% | 16% | 0% | 0% | 0% | 4% | 0% | 0% | 0% | 22% | 0% | 0% | 0% |
